PLK1 PBD inh: qHTS for Inhibitors of PLK1-PDB (polo-like kinase 1 - polo-box domain): Primary Screen | Plk1 PBD binding of FITC phosphopeptide, fluorescence polarization | actives 2.8% (n = 360,000) | Potency, µM, inactives show max response, negative = inhibition, hits mostly inhibitors; note: series mostly up to about 57 µM; % is set by controls: 0 for no effect and ±100 for the full control effect; nearly all actives have a fitted effect of over 65% in size
ALOX12 inh: Primary qHTS assay for inhibitors of human arachidonate 12S-lipoxygenase (ALOX12): Round 2. Polyunsaturated fatty acid lipoxygenase ALOX12 (Homo sapiens), P18054. purified 12hLO, xylenol orange hydroperoxide absorbance. Potency, µM (series often up to 108 µM), for inactives: top-dose activity change, negative = inhibition, hits mostly inhibitors. actives 1.1% (n = 580,000); note: % is set by controls: 0 for no effect and ±100 for the full control effect
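Purified human 12hLO at 150 nM in 25 mM Hepes, 0.01% Triton X-100, pH 7.0, preincubated 15 min at room temperature with compound. Reaction started with 40 uM arachidonic acid, 30 min at room temperature. Hydroperoxide measured by Fe-xylenol orange, 573/405 nm absorbance ratio.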
VDR inhibitor: Inhibitors of the vitamin D receptor (VDR): qHTS. Vitamin D3 receptor (Homo sapiens), P11473. VDR-SRC2-3 peptide fluorescence polarization, 2 h. Potency, µM, inactives show max response, negative = inhibition, usual class: inhibitors. actives 0.93% (n = 400,000). AID 504847, 2011; note: % is set by controls: 0 for no effect and ±100 for the full control effect
Target sequence (P11473 whole entry, looked up): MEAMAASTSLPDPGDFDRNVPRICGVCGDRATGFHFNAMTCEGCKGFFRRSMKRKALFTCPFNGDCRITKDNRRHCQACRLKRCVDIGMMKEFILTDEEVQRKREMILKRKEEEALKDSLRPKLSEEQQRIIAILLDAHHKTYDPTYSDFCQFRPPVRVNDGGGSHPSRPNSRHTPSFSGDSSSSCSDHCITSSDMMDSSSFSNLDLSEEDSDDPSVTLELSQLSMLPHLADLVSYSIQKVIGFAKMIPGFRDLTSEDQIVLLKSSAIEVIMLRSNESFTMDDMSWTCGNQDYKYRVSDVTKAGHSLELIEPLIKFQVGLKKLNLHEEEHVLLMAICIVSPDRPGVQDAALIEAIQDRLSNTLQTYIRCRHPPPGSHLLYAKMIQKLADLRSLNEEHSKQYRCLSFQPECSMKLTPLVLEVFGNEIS
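Measured by FP: displacement of SRC2-3 coactivator peptide from VDR by library compounds, following a two-hour ambient incubation.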
KAT2A inh: qHTS Assay for Inhibitors of GCN5L2. Histone acetyltransferase KAT2A (Homo sapiens), Q92830. GCN5L2 HAT assay, ThioGlo1 CoA-SH fluorescence. Potency, µM (titrated, usually from 58.9 µM), for inactives: at the highest dose activity change, negative = inhibition, most hits filed as inhibitors. actives 0.21% (n = 390,000). AID 504327, 2011; note: % is set by controls: 0 for no effect and ±100 for the full control effect
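ThioGlo1-coupled HAT assay: 20nM GCN5L2, 70uM acetyl-CoA, 75uM H3(1-25) peptide, pH 7.5. Fluorescence read at 340/540nm at start and after 20 min at room temperature.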
VDR confirm: qHTS for Inhibitors of the vitamin D receptor (VDR): Hit Validation in Primary Screen | actives 89% (n = 840) | AID 602199, 2012 | Potency, µM, hits mostly inhibitors | VDR-coactivator inhibition assay, qHTS confirmation | shares compounds with VDR inhibitor
VDR FP: qHTS for Inhibitors of the vitamin D receptor (VDR): Hit Validation using a Fluorescein Assay. shares compounds with VDR inhibitor. VDR-coactivator binding, fluorescein fluorescence polarization. Potency, µM (series often up to 57.1 µM), for the others: top-dose activity change, negative = inhibition, most hits filed as inhibitors. actives 48% (n = 840). AID 602200, 2012
VDR bla: qHTS for Inhibitors of the vitamin D receptor (VDR): Hit Validation using a Beta-Lactamase Assay. shares compounds with VDR inhibitor. VDR beta-lactamase reporter cells, FRET ratio; cells co-treated with VDR agonist LG190178. Potency, µM (highest dose often 46.1 µM), inactives show at the top dose activity change, negative = inhibition, most hits filed as inhibitors. actives 23% (n = 840); note: % is set by controls: 0 for no effect and ±100 for the full control effect
VDR cytotox: qHTS for Inhibitors of the vitamin D receptor (VDR): Hit Validation using a Cytotoxicity Assay | shares compounds with VDR inhibitor | cytotoxicity counter-screen, cell viability, qHTS | Potency, µM (series often up to 48.3 µM), inactives show at the top dose activity change, negative = cytotoxicity, actives largely listed as cytotoxic | actives 18% (n = 840);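 note: plate controls were DMSO for no effect and high-concentration cycloheximide for full effect; nearly all actives have a fitted effect of over 75% in size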
Starred values were filed as active, the others as inactive; [ ] = remark or other dose. Compounds with a hit are over-represented: about 3% of the library has one in this group of screens. Calls come from the whole dose curve; as a rule, active = well fitted curve in the direction sought with a large enough effect; inconclusive = small, poorly fitted or top-dose-only effect, or another doubt; inactive = no such curve, though single readings can be large; an effect the other way counts as inactive or inconclusive. Potency is the fitted concentration of half-maximal effect.

How did Cc1ccc(C2=NC3(CCN(C(=O)Cc4cccs4)CC3)ON2)cc1 do in these assays?
ALOX12 inh: -8%

Results for Cc1ccccc1N=Cc1cc2c(cc1[N+](=O)[O-])OCO2 ?
PLK1 PBD inh: -13%; ALOX12 inh: inconclusive; VDR inhibitor: 3%; KAT2A inh: -3%

Results for Cc1ccc(O)c(NC(=O)CCS(=O)(=O)c2nc(-c3cccs3)cc(C(F)(F)F)n2)c1 ?
ALOX12 inh: -1%; VDR inhibitor: 20µM*; KAT2A inh: 2%; VDR confirm: 4.5*; VDR FP: 7.9µM*; VDR bla: inconclusive; VDR cytotox: inconclusive

How did COC(=O)c1cccc(OC(=O)c2ccccc2C)c1 do in these assays?
ALOX12 inh: -2%

What do the screens show for `O=C(COc1ccc(Cl)cc1Br)OCC(=O)c1ccc(-c2ccccc2)cc1`?
ALOX12 inh: 5%

Results for CCOC(=O)c1sc(N)c(C(=O)Nc2ccccc2OC)c1C ?
PLK1 PBD inh: 4.7µM*; ALOX12 inh: inconclusive; VDR inhibitor: 71µM*; KAT2A inh: inconclusive; VDR confirm: 11*; VDR FP: inconclusive; VDR bla: -15%; VDR cytotox: inconclusive

How did COc1ccc(/C=C2\SC(=S)N(CCCCCC(=O)Nc3cc(C)on3)C2=O)cc1OC do in these assays?
PLK1 PBD inh: -7%; ALOX12 inh: -7%; VDR inhibitor: -5%; KAT2A inh: inconclusive

Results for CC(C)c1nnc(NC(=O)c2nc(S(=O)(=O)Cc3ccccc3F)ncc2Cl)s1 ?
PLK1 PBD inh: -12%; ALOX12 inh: 23%; VDR inhibitor: 20µM*; KAT2A inh: 4%; VDR confirm: 8.4*; VDR FP: 3.2µM*; VDR bla: 18µM*; VDR cytotox: 21µM*

Results for CCC(C(=O)Nc1ccc(C(C)C)cc1)n1cnc2ccccc2c1=O (stereo not given) ?
ALOX12 inh: 45%

What do the screens show for `CSc1ccc(/C=N/n2c(Cc3ccc(Br)cc3)n[nH]c2=S)cc1`?
PLK1 PBD inh: inconclusive; ALOX12 inh: inconclusive; VDR inhibitor: -9%; KAT2A inh: -4%

How did CN(C)CCCN(Cc1cccs1)C(=S)NCc1ccccc1 do in these assays?
ALOX12 inh: 37%

Results for CC(C)CNC(=O)Cc1ccc(-n2c(=O)c3ccccc3n(Cc3ccccc3F)c2=O)cc1 ?
ALOX12 inh: 10%

Results for O=C1C(Cc2ccccc2)Nc2ncnc(N3CCN(c4ccccc4)CC3)c2N1Cc1ccccc1 (stereo not given) ?
PLK1 PBD inh: inconclusive; ALOX12 inh: 2%; VDR inhibitor: -16%; KAT2A inh: inconclusive

How did Cc1nc(NC(=O)c2c(F)cccc2Cl)sc1C do in these assays?
ALOX12 inh: 2%

How did CC1=NNC(=O)/C1=C\c1cn(-c2ccccc2)nc1-c1ccc(F)cc1 do in these assays?
PLK1 PBD inh: 1.5µM*; VDR inhibitor: 45µM*; KAT2A inh: -4%; VDR confirm: 7.5*; VDR FP: inconclusive; VDR bla: 15µM*; VDR cytotox: 7.3µM*

How did CC(=O)Nc1cccc(C(=O)/C=C/c2ccc(Br)cc2)c1 do in these assays?
PLK1 PBD inh: -27%; ALOX12 inh: -5%; VDR inhibitor: 25µM*; KAT2A inh: 0%; VDR confirm: 7.1*; VDR FP: 8.9µM*; VDR bla: inconclusive; VDR cytotox: -19%

How did CCOC(=O)c1cc(-c2ccccc2)sc1NC(=O)c1ccc(OC)cc1 do in these assays?
PLK1 PBD inh: 5.3µM*; VDR inhibitor: 50µM*; KAT2A inh: 13%; VDR confirm: 30*; VDR FP: 13µM*; VDR bla: 15%; VDR cytotox: -28%

How did CCC(=O)OCCNc1cc(Sc2nccn2C)c2nonc2c1[N+](=O)[O-] do in these assays?
PLK1 PBD inh: 2.1µM*; ALOX12 inh: inconclusive; VDR inhibitor: 32µM*; KAT2A inh: 28%; VDR confirm: 21*; VDR FP: inconclusive; VDR bla: inconclusive; VDR cytotox: 15µM*

What do the screens show for `CCN(C(=O)c1nn(C)c(=O)c2ccccc12)c1nc2ccccc2s1`?
ALOX12 inh: -7%

What do the screens show for `Cc1ccccc1/C=C/C(=O)c1ccc([N+](=O)[O-])o1`?
PLK1 PBD inh: inconclusive; ALOX12 inh: 0%; VDR inhibitor: 7.9µM*; KAT2A inh: -9%; VDR confirm: 6*; VDR FP: 3.2µM*; VDR bla: 8.2µM*; VDR cytotox: 21µM*

Results for CCOc1ccccc1NC(=O)c1nc(S(=O)(=O)Cc2cccc(C)c2)ncc1Cl ?
PLK1 PBD inh: inconclusive; ALOX12 inh: 41%; VDR inhibitor: 16µM*; KAT2A inh: -6%; VDR confirm: 8.4*; VDR FP: inconclusive; VDR bla: 3.3µM*; VDR cytotox: 7.3µM*

Results for Cc1ccc(S(=O)(=O)Oc2ccc(/C=C3\C(=N)N4N=C(S(C)(=O)=O)SC4=NC3=O)cc2)cc1 ?
PLK1 PBD inh: 15µM*; ALOX12 inh: inconclusive; VDR inhibitor: 50µM*; KAT2A inh: inconclusive; VDR confirm: inconclusive; VDR FP: 3.2µM*; VDR bla: 24%; VDR cytotox: inconclusive

What do the screens show for `CCCC(=O)OCCNc1cc(Sc2nc3ccccc3[nH]2)c2nonc2c1[N+](=O)[O-]`?
PLK1 PBD inh: 1.9µM*; ALOX12 inh: inconclusive; VDR inhibitor: 20µM*; KAT2A inh: -11%; VDR confirm: 8.4*; VDR FP: inconclusive; VDR bla: inconclusive; VDR cytotox: 23µM*

How did COc1ccccc1NC(C)=O do in these assays?
PLK1 PBD inh: -14%; ALOX12 inh: 11%; VDR inhibitor: -3%; KAT2A inh: -1%

How did CC1CCN(S(=O)(=O)c2ccc(-c3nc(C#N)c(NCCCN4CCOCC4)o3)cc2)CC1 do in these assays?
ALOX12 inh: 10%
